Measurements as given in PubChem BioAssay (NCI).
Values joined by “and” are separate entries in the source; they are usually repeats but may differ in a detail not shown here. Equal entries are not always repeated. About 83,000 compounds went through this panel and 20% of them were active in at least one assay; those are over-represented in the sample as a whole.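 Assay: single dose, 48 h. Readout: percent growth (0 = no net growth; negative = cell death). Active: <10.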 A structure can be active in one record and inactive in another. Active and inactive are the calls of the source.

The compounds below were run on HT29 colon (assay: NCI-60 one-dose screen, 48 h (100 = growth as untreated, 0 = no growth, -100 = all killed)). Conditions: 10 µM.
Experimental: Growth inhibition of the HT29 human tumor cell line is measured as a screen for anti-cancer activity. Cells are grown in 96 well plates and exposed to the test compound for 48 hours. Compounds are tested at a single concentration, which is 10^-5 M for most compounds. The reported endpoint is percent growth (GI% or GIPRCNT), where numbers from 0 - 100% represent growth inhibition, and numbers from -100% - 0 represent cell death. For example, a value of 40 represents 60% growth inhibition. A value of 0 means no net growth occurred over the course of the experiment. A value of -40 indicates 40% of cells at the beginning of the experiment died by the end of the experiment. A value of -100 means all cells are dead at the end of the experiment.
NCI-60 Human Tumor Cell Lines Screen was performed using the standard one-dose NCI protocol, which is described in more detail at https://dtp.cancer.gov/discovery_development/nci-60/default.htm.
Compounds with GIPRCNT values below 10 were considered active. Activity score was based on GIPRCNT using the following formula: […]
Score is 0 for GIPRCNT values of 100 or above, 50 for GIPRCNT values of 0, and 100 for GIPRCNT values of -100.

SMILES | growth
CN(CCF)/N=N/c1nc[nH]c1C(N)=O | 42% (inactive)
C[C@@H]1CCC/C=C/[C@H]2C[C@@H](O)C[C@@H]2[C@@H](O)/C=C/C(=O)O1 | 0.531% (active)
CC1=C[C@H]2O[C@@H]3C[C@H]4OC(=O)/C=C\C=C\[C@H]([C@@H](C)O)OCC[C@@H](C)[C@H](O)C(=O)OC[C@@]2(CC1)[C@]4(C)[C@]31CO1 | -27.8% (active)
CC1=C(CN(O)C(N)=O)C2=C(C)C3(CC3)[C@@](C)(O)C(=O)C2=C1 | 0.349% (active)
CC1=C2C(=C[C@@](C)(COC(=O)c3ccc(S(=O)(=O)F)cc3)[C@@H]2OC(=O)c2ccc(S(=O)(=O)F)cc2)C(=O)[C@](C)(O)C12CC2 | 2.13% (active)
N#Cc1nc(-c2ccccc2)oc1N1CCC(S(=O)(=O)F)CC1 | 102% (inactive)
C/C=C/CC(C)C(O)[C@H](NC(=O)[C@@H]1CCCN1C(=O)C(C)(C)NC(=O)CCCCCCC)C(=O)N[C@@](C)(CC)C(=O)N[C@@H](CCC(N)=O)C(=O)N[C@H](CCC(N)=O)C(=O)NC(C)(C)C(=O)NC(C)(C)C(=O)N[C@@H](CCC(N)=O)C(=O)N[C@H](CC(C)C)C(=O)N[C@H](CO)CC(C)C (stereo not given in full) | 113% (inactive) and 37.8% (inactive)
COc1cc2c(O[C@@H]3OC[C@H](OC(C)=O)[C@H](OC(C)=O)[C@H]3O)c3c(c(-c4ccc5c(c4)OCO5)c2cc1OC)C(=O)OC3 | 9% (active)
COC1[C@@H]2C[C@H]3C(C)(C)O[C@@](C/C=C(/C)C(=O)O)(C2=O)[C@]32Oc3c(CC=C(C)C)c4c(c(O)c3C(=O)[C@H]12)C=CC(C)(C)O4 (stereo not given in full) | -33.3% (active)
CC(=O)O[C@@H]1[C@@H]2O[C@H]2[C@@](C)(O)C(=O)[C@@H](C)C/C=C/[C@H]2[C@@H]3O[C@]3(C)[C@@H](C)C3[C@H](Cc4ccccc4)NC(=O)[C@@]312 (stereo not given in full) | 36.3% (inactive)
CC1=C[C@H]2O[C@@H]3C[C@H]4OC(=O)/C=C\C=C\[C@H]([C@@H](C)O)OCC/C(C)=C/C(=O)OC[C@@]2(CC1)[C@]4(C)[C@]31CO1 | -27.7% (active)
C/C=C\C(=O)O[C@@H]1CC2O[C@@H]3C=C(C)C(=O)C[C@]3(C)[C@]1(C)[C@]21CO1 | -33.4% (active)
CC1=C2C(=C[C@@](C)(C=O)[C@@H]2O)C(=O)[C@](C)(O)C12CC2 | 4.21% (active)
COC(=O)[C@H]1[C@@H](O)[C@@]2(O)c3c(OC)cc(OC)cc3O[C@@]2(c2ccc(OC)cc2)[C@@H]1c1ccccc1 | -34.3% (active)
CC1=C(CN(O)C(N)=O)C2=C(C)C3(CC3)[C@](C)(O)C(=O)C2=C1 | 3.85% (active)
CN1C(=O)[C@]23SSC1(C)C(=O)N2[C@H]1Nc2ccccc2C1([C@@]12c4ccccc4N[C@@H]1N1C(=O)C4(C)SS[C@]1(C(=O)N4C)[C@H]2O)[C@@H]3O (stereo not given in full) | -66.7% (active)
C/C=C/CC(C)C(O)[C@H](NC(=O)[C@@H]1CCCN1C(=O)C(C)(C)NC(=O)CCCCCCCCC)C(=O)NC(C)(C)C(=O)N[C@@H](CCC(N)=O)C(=O)N[C@H](CCC(N)=O)C(=O)NC(C)(C)C(=O)NC(C)(C)C(=O)N[C@@H](CCC(N)=O)C(=O)N[C@H](CC(C)C)C(=O)N[C@H](CO)CC(C)C (stereo not given in full) | 4.29% (active) and 5.04% (active)
CC(C)(O)/C=C/C(=O)[C@](C)(O)[C@H]1[C@H](O)C[C@@]2(C)[C@H]3CC=C4[C@@H](C[C@H](O)C(=O)C4(C)C)[C@]3(C)C(=O)C[C@]12C | 3.2% (active)
CC(=O)O[C@@H]1C[C@H]2O[C@@H]3C=C(C)CC[C@]3(C)[C@]1(C)[C@]21CO1 | 8.97% (active)
N#Cc1c(-n2c(Br)c(Br)c3cc(Br)ccc32)[nH]c2c(Br)cc(Br)cc12 | -15.1% (active)

SMILES | growth
CC1=C2C(=C[C@@](C)(COS(C)(=O)=O)[C@@H]2O)C(=O)[C@](C)(O)C12CC2 | 3.64% (active)
CC(C)=CCc1c2c(c(O)c3c1O[C@]14C(=C[C@@H]5C[C@H]1C(C)(C)O[C@@]4(C/C=C(/C)C(=O)O)C5=O)C3=O)C=CC(C)(C)O2 | -86.7% (active)
COc1cc(C)c(-c2ccc(OC)c(=O)cc2C)c(OC)c1OC | 4.37% (active) and 113% (inactive)
CCCCCCCCCC(=O)N[C@@](C)(CC)C(=O)N1CCC[C@H]1C(=O)N[C@@H](CC(C)C)C(=O)N[C@@](C)(CC)C(=O)N[C@@H](CCC(N)=O)C(=O)N[C@H](CCC(N)=O)C(=O)NC(C)(C)C(=O)NC(C)(C)C(=O)N[C@@H](CCC(N)=O)C(=O)N[C@H](CC(C)C)C(=O)N[C@H](CO)CC(C)C | -40.3% (active) and -67.2% (active)
COc1cc2c(O[C@@H]3OC[C@H](O)[C@H](O)[C@H]3O)c3c(c(-c4ccc5c(c4)OCO5)c2cc1OC)C(=O)OC3 | 38.6% (inactive)
Cc1ccc(CNc2nc3ccc(OC/C(=C/F)CN)cc3o2)cn1 | 112% (inactive)
NC1CCc2cc(O)c(O)cc2C1 (stereo not given) | 39.7% (inactive)
CC1=C2C(=C[C@@](C)(COC(=O)c3ccc(S(=O)(=O)F)cc3)[C@@H]2O)C(=O)[C@](C)(O)C12CC2 | -17.9% (active)
CC1=C[C@H]2O[C@@H]3C[C@@H](O)[C@](C)([C@@]2(C)CC1)[C@@]31CO1 | 11.4% (inactive)
CC1=C(CCC=NNC(N)=O)C2=C(C)C3(CC3)[C@@](C)(O)C(=O)C2=C1 | -9.67% (active)
O=C(CCCc1ccc(N(CCCl)CCCl)cc1)OCc1ccccc1 | 95.8% (inactive)
C/C=C/CC(C)C(O)[C@H](NC(=O)[C@@H]1CCCN1C(=O)C(C)(C)NC(=O)CCCCCCCCC)C(=O)N[C@@](C)(CC)C(=O)N[C@@H](CCC(N)=O)C(=O)N[C@H](CCC(N)=O)C(=O)NC(C)(C)C(=O)NC(C)(C)C(=O)N[C@@H](CCC(N)=O)C(=O)N[C@H](CC(C)C)C(=O)N[C@H](CO)CC(C)C (stereo not given in full) | 58.1% (inactive) and 90.2% (inactive)
COc1cc(OC)c(S(=O)(=O)N(CCCl)CCCl)cc1C(=O)/C=C/c1ccc(Cl)cc1 | 79.5% (inactive)
C[C@@H]1C[C@H]2C(=O)O[C@@H](C)C(NC(=O)[C@H](Cc3cc(F)cc(F)c3)NC(=O)Nc3ccc(OS(=O)(=O)F)cc3)C(=O)N3CCC[C@H]3C(=O)N3CCO[C@H](C)[C@H]3C(=O)N[C@@H](CO)C(=O)N2C1 (stereo not given in full) | 34.6% (inactive)
CCC(C)[C@H]1C(=O)O[C@H](C(C)C)C(=O)N(C)[C@@H](C(C)C)C(=O)O[C@H](C(C)C)C(=O)N(C)[C@@H](C(C)C)C(=O)O[C@H](C(C)C)C(=O)N1C (stereo not given in full) | 9.91% (active)
COc1cc2c(cc1OC)[C@@H]1N(CC2)C(=O)c2ccccc2[C@@]1(C)C(=O)O | 107% (inactive)
COc1cccc2c1cc([N+](=O)[O-])c1c(C(=O)O)cc3c(c12)OCO3 | 0.133% (active)
C=C1[C@@H](C)C2[C@H](Cc3ccccc3)NC(=O)[C@]23[C@H](OC(C)=O)/C=C/[C@@](C)(O)C(=O)[C@@H](C)C/C=C/[C@H]3[C@@H]1O (stereo not given in full) | 11.8% (inactive)
CC1=C2C(=O)[C@](C)(CO)C=C2C(=O)[C@](C)(O)C12CC2 | 2.57% (active)
C/C=C/CC(C)C(O)[C@H](NC(=O)[C@@H]1CCCN1C(=O)C(C)(C)NC(=O)CCCCCCCCC)C(=O)N[C@@](C)(CC)C(=O)N[C@@H](CCC(N)=O)C(=O)N[C@H](CCC(N)=O)C(=O)NC(C)(C)C(=O)N[C@@](C)(CC)C(=O)N[C@@H](CCC(N)=O)C(=O)N[C@H](CC(C)C)C(=O)N[C@H](CO)CC(C)C (stereo not given in full) | 116% (inactive) and 29.2% (inactive)
